Results filed as inconclusive are left out. The source made the active and inactive calls. Rule for the calls, unless noted: active = hit-call score of the fitted dose curve at least 0.9, where 1 is the maximum; inconclusive = response in the unintended direction; inactive = score below 0.9.

In the first test the target is Peroxisome proliferator-activated receptor gamma (Homo sapiens) (UniProt P37231). As to the kind of experiment: OT_PPARg_PPARgSRC1_0480: Odyssey Thera (OT) 8-hour Protein-Complementation Assay for Peroxisome Proliferator-activated Receptor Gamma / SRC-1 Co-activator (AID 2283387).
Sequence of Peroxisome proliferator-activated receptor gamma (Homo sapiens) (P37231 whole entry, looked up): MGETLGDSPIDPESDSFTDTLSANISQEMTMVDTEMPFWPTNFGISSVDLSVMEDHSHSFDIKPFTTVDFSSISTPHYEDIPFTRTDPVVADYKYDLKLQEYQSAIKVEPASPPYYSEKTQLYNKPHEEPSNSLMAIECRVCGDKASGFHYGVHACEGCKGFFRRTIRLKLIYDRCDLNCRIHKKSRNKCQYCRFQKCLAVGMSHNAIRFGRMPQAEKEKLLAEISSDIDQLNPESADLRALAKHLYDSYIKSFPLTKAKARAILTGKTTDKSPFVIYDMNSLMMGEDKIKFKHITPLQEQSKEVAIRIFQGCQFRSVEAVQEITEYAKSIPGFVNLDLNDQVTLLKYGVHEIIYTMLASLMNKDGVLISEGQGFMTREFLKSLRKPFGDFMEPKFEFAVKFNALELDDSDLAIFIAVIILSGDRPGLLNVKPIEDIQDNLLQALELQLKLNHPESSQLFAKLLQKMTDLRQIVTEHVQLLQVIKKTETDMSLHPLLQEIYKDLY
Settings: not given
The method, boiled down: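 HEK293T transiently transfected with PPARg and SRC-1 fused to Venus YFP fragments, compounds 8 h at 37C. Fixed, Draq5-stained cells imaged; nuclear/cytoplasmic 488 nm fluorescence ratio over at least 350 cells per image; gain fitted versus DMSO.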
The term AC50 denotes the concentration giving half of the maximal activity seen. For the molecule `O=S1(=O)OC(c2cc(Br)c(O)c(Br)c2)(c2cc(Br)c(O)c(Br)c2)c2ccccc21`, the AC50 was 46.5 µM (active).
For `Nc1ncn[nH]1`, the result was inactive.
Consider `O=C1c2ccccc2C(=O)C1C(=O)C(c1ccccc1)c1ccc(Cl)cc1` (stereo not drawn), for which the molecule was called inactive.
The same measure, in the same setting: under `COc1ccccc1N` stands “inactive”.
For `Clc1cccc(Cl)c1Cl`, the molecule was called inactive.
Consider `O=C(NC(=O)c1c(F)cccc1F)Nc1cc(Cl)c(OC(F)(F)C(F)C(F)(F)F)cc1Cl` (stereo not drawn), for which the molecule was called inactive.
Same read-out and setting: the value for `N#CCCC(Br)(C#N)CBr` (stereo not drawn) was “inactive”; that for `O=C(O)COc1cc(Cl)c(Cl)cc1Cl` was “inactive”.
With `O=S1OC[C@@H]2[C@H](CO1)[C@]1(Cl)C(Cl)=C(Cl)[C@@]2(Cl)C1(Cl)Cl` (stereo partly drawn), the molecule was classed as inactive.
On to `COc1ccc(N)cc1`, for which the molecule was classed as inactive.
On the same count and under the same terms, under `O=c1[nH]c(=O)n(Cl)c(=O)n1Cl` stands “inactive”; under `O=c1nc(O)n(Cl)c(=O)n1Cl`, “inactive”.
With `C=CC(Cl)CCl` (stereo not drawn), the outcome was inactive.
For `COc1nn(C(=O)NS(=O)(=O)c2ccccc2OC(F)(F)F)c(=O)n1C`, the call was inactive.
On the same count and under the same terms, the value for `Oc1cc(Cl)c(Cl)cc1Cl` was “inactive”; that for `O=[N+]([O-])c1ccccc1O` was “inactive”.
Still for that read-out and setting: under `CNC(=O)O/N=C/C(C)(C)S(C)(=O)=O` stands “inactive”; under `O=C(O)C1(c2ccc3c(c2)OC[C@H](Cc2ccc(-c4ccccc4)cc2)[C@H]3O)CCCC1`, “inactive”; under `CCOP(=S)(OCC)O/N=C(\C#N)c1ccccc1`, “inactive”.
On the same count and under the same terms, under `OCCCCO` stands “inactive”.
For the molecule `O=C(NC(=O)c1c(F)cccc1F)Nc1ccc(Cl)cc1`, the call was inactive.
As to `N#CS`, the molecule was classed as inactive.
The same measure, in the same setting: the value for `Cc1cc(Cl)ccc1OCCCC(=O)O` was “inactive”.
With `N#Cc1cccnc1`, the molecule was classed as inactive.
The same measure, in the same setting: the value for `Clc1cccc(Cl)c1` was “inactive”; that for `CCN(CCO)CCO` was “inactive”.
The same measure, in the same setting: under `O=C(CBr)c1ccc(O)cc1` stands “inactive”.
Still for that read-out and setting: under `O=C(N[C@H]1CN2CCC1CC2)c1ccc2c(c1)OCCO2` stands “inactive”.
Turning to `CC(O)(CS(=O)(=O)c1ccc(F)cc1)C(=O)Nc1ccc(C#N)c(C(F)(F)F)c1` (stereo not drawn), the result was inactive.

The target is the same in another test. As to the kind of experiment: OT_PPARg_PPARgSRC1_1440: Odyssey Thera (OT) 24-hour Protein-Complementation Assay for Peroxisome Proliferator-activated Receptor Gamma/ SRC-1 Co-activator (AID 2283388).
Settings: not given
In a few lines: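 HEK293T cells transiently transfected with PPARg and SRC-1 fused via (Gly4Ser)2 linker to split Venus YFP fragments (IFP1/IFP2) were dosed 24 h; fixed, Draq5-stained, imaged at 488/635 nm; nuclear/cytoplasmic fluorescence ratio scored versus DMSO baseline, gain-of-signal.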
On to `O=S1(=O)OC(c2cc(Br)c(O)c(Br)c2)(c2cc(Br)c(O)c(Br)c2)c2ccccc21`, for which the AC50 is 51.9 µM (active).
For the molecule `Nc1ncn[nH]1`, the call was inactive.
`O=C1c2ccccc2C(=O)C1C(=O)C(c1ccccc1)c1ccc(Cl)cc1` (stereo not drawn): the concentration at half-maximal activity (AC50) was 69.3 µM (active).
With `COc1ccccc1N`, the outcome was inactive.
On the same count and under the same terms, under `Clc1cccc(Cl)c1Cl` stands “inactive”.
The same measure, in the same setting: under `O=C(NC(=O)c1c(F)cccc1F)Nc1cc(Cl)c(OC(F)(F)C(F)C(F)(F)F)cc1Cl` (stereo not drawn) stands “inactive”; under `N#CCCC(Br)(C#N)CBr` (stereo not drawn), “inactive”; under `O=C(O)COc1cc(Cl)c(Cl)cc1Cl`, “inactive”.
Same read-out and setting: under `O=S1OC[C@@H]2[C@H](CO1)[C@]1(Cl)C(Cl)=C(Cl)[C@@]2(Cl)C1(Cl)Cl` (stereo partly drawn) stands “inactive”; under `COc1ccc(N)cc1`, “inactive”.
As to `O=c1[nH]c(=O)n(Cl)c(=O)n1Cl`, the result was inactive.
Turning to `O=c1nc(O)n(Cl)c(=O)n1Cl`, the call was inactive.
Same read-out and setting: the value for `C=CC(Cl)CCl` (stereo not drawn) was “inactive”; that for `COc1nn(C(=O)NS(=O)(=O)c2ccccc2OC(F)(F)F)c(=O)n1C` was “inactive”; that for `Oc1cc(Cl)c(Cl)cc1Cl` was “inactive”.
For `O=[N+]([O-])c1ccccc1O`, the outcome was inactive.
Still for that read-out and setting: under `CNC(=O)O/N=C/C(C)(C)S(C)(=O)=O` stands “inactive”; under `O=C(O)C1(c2ccc3c(c2)OC[C@H](Cc2ccc(-c4ccccc4)cc2)[C@H]3O)CCCC1`, “inactive”.
Same read-out and setting: under `CCOP(=S)(OCC)O/N=C(\C#N)c1ccccc1` stands “inactive”; under `OCCCCO`, “inactive”; under `O=C(NC(=O)c1c(F)cccc1F)Nc1ccc(Cl)cc1`, “inactive”.
On the same count and under the same terms, under `N#CS` stands “inactive”; under `Cc1cc(Cl)ccc1OCCCC(=O)O`, “inactive”.
`N#Cc1cccnc1`: the molecule was called inactive.
On the same count and under the same terms, under `Clc1cccc(Cl)c1` stands “inactive”; under `CCN(CCO)CCO`, “inactive”; under `O=C(CBr)c1ccc(O)cc1`, “inactive”.
Take `O=C(N[C@H]1CN2CCC1CC2)c1ccc2c(c1)OCCO2`: the outcome was inactive.
Same read-out and setting: under `CC(O)(CS(=O)(=O)c1ccc(F)cc1)C(=O)Nc1ccc(C#N)c(C(F)(F)F)c1` (stereo not drawn) stands “inactive”.

Read-out in the next test: not listed separately
As to the kind of experiment: CEETOX_H295R_11DCORT: CeeTox H295R High-throughput Steroidogenesis Assay for 11-Deoxycortisol (11DCORT) (AID 2283432; active = hit-call score of the fitted dose curve at least 0.9, where 1 is the maximum; inactive = score below 0.9;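 for AC50: 11-deoxycortisol secreted into the medium measured by LC-MS/MS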). The following applies: actives raise or lower the signal. In a few lines: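 H295R cells prestimulated 48 h with 10 uM forskolin, then exposed 48 h to chemical in 0.1% DMSO. 11-Deoxycortisol in medium quantified by HPLC-MS/MS after MTBE extraction; bidirectional fit versus DMSO. MTT viability read in same wells.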
As to `O=S1OC[C@@H]2[C@H](CO1)[C@]1(Cl)C(Cl)=C(Cl)[C@@]2(Cl)C1(Cl)Cl` (stereo partly drawn), the half-maximal activity concentration (AC50) is 39.7 µM (active).
Turning to `COc1ccc(N)cc1`, the result was inactive.
Regarding `CCOP(=S)(OCC)O/N=C(\C#N)c1ccccc1`, the concentration at half-maximal activity (AC50) is 82.5 µM (active).

Read-out in a further test: not listed separately
The test is described as follows: CEETOX_H295R_OHPREG: CeeTox H295R High-throughput Steroidogenesis Assay for OH-Pregnenolone (OHPREG) (AID 2283434; active = hit-call score of the fitted dose curve at least 0.9, where 1 is the maximum; inactive = score below 0.9). To be noted: actives raise or lower the signal. The method, boiled down:
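Human adrenal H295R cells were prestimulated 48 h with 10 uM forskolin, then exposed 48 h to chemical in 0.1% DMSO. Medium 17alpha-hydroxypregnenolone was quantified by HPLC-MS/MS after MTBE extraction; bidirectional fitting versus DMSO baseline.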
`O=S1OC[C@@H]2[C@H](CO1)[C@]1(Cl)C(Cl)=C(Cl)[C@@]2(Cl)C1(Cl)Cl` (stereo partly drawn): the AC50 is 12.1 µM (active).
Consider `COc1ccc(N)cc1`, for which the outcome was inactive.
The same measure, in the same setting: under `CCOP(=S)(OCC)O/N=C(\C#N)c1ccccc1` stands “inactive”.

Read-out in a further test: not listed separately
As to the kind of experiment: CEETOX_H295R_OHPROG: CeeTox H295R High-throughput Steroidogenesis Assay for OH-Progesterone (OHPROG) (AID 2283435; active = hit-call score of the fitted dose curve at least 0.9, where 1 is the maximum; inactive = score below 0.9;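 for AC50: 17alpha-hydroxyprogesterone secreted into medium measured by HPLC-MS/MS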). To be noted: actives raise or lower the signal. In a few lines: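 H295R, 10 uM forskolin prestim 48 h; cmpd in 0.1% DMSO 48 h; medium MTBE-extracted, HPLC-MS/MS for OH-progesterone; 7-pt std curve; bidirectional fit vs DMSO; MTT viability, chemicals diluted until viability >/=70%.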
Consider `O=S1OC[C@@H]2[C@H](CO1)[C@]1(Cl)C(Cl)=C(Cl)[C@@]2(Cl)C1(Cl)Cl` (stereo partly drawn), for which the AC50 is 41.2 µM (active).
Still for that read-out and setting: the value for `COc1ccc(N)cc1` was 31.7 µM (active).
For the molecule `CCOP(=S)(OCC)O/N=C(\C#N)c1ccccc1`, the molecule was classed as inactive.

Read-out in a further test: not listed separately
The test is described as follows: CEETOX_H295R_CORTIC: CeeTox H295R High-throughput Steroidogenesis Assay for Corticosterone (CORTIC) (AID 2283437; active = hit-call score of the fitted dose curve at least 0.9, where 1 is the maximum; inactive = score below 0.9;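 note: corticosterone secreted into medium quantified by mass spectrometry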). The following applies: actives raise or lower the signal. The method, boiled down: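 H295R cells were prestimulated 48 h with 10 uM forskolin, then exposed 48 h to test chemical in 0.1% DMSO. Medium corticosterone was MTBE-extracted and quantified by HPLC-MS/MS; bidirectional fit versus DMSO baseline.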
Consider `O=S1OC[C@@H]2[C@H](CO1)[C@]1(Cl)C(Cl)=C(Cl)[C@@]2(Cl)C1(Cl)Cl` (stereo partly drawn), for which the result was inactive.
On to `COc1ccc(N)cc1`, for which the call was inactive.
On to `CCOP(=S)(OCC)O/N=C(\C#N)c1ccccc1`, for which the AC50 is 13.8 µM (active).

Read-out in a further test: not listed separately
The test is described as follows: CEETOX_H295R_CORTISOL: CeeTox H295R High-throughput Steroidogenesis Assay for Cortisol (AID 2283438; active = hit-call score of the fitted dose curve at least 0.9, where 1 is the maximum; inactive = score below 0.9;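 note: cortisol secreted into medium quantified by LC-MS/MS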). To be noted: actives raise or lower the signal. The method, boiled down: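 Forskolin 10 uM 48 h prestim → test cmpd in DMSO (0.1% final) 48 h → medium MTBE-extracted → LC-MS/MS cortisol vs 7-pt std curve. Gain/loss of signal fitted vs DMSO. MTT viability in same wells.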
As for `O=S1OC[C@@H]2[C@H](CO1)[C@]1(Cl)C(Cl)=C(Cl)[C@@]2(Cl)C1(Cl)Cl` (stereo partly drawn), the AC50 is 38.3 µM (active).
On to `COc1ccc(N)cc1`, for which the molecule was called inactive.
With `CCOP(=S)(OCC)O/N=C(\C#N)c1ccccc1`, the AC50 was 87.8 µM (active).

The values above are taken from PubChem BioAssay (EPA / NIEHS).
